Source: PubChem (National Center for Advancing Translational Sciences (NCATS))
Only some compounds are listed: those with a hit (about 18% of all), similar ones and a draw of the others.
TDP1 cell noCPT = qHTS for Inhibitors of human tyrosyl-DNA phosphodiesterase 1 (TDP1): qHTS in cells in absence of CPT; 420,000 tested, 15% active; DT40 Tdp1-/- hTDP1 cells, no CPT, ATP luminescence, 48 h; Potency, µM (doses to about 46.2 µM), inactives show top-dose activity change, negative = growth inhibition, hits mostly inhibitors; also: potency is read from the fitted curve at half-maximal effect; % is scaled to controls: 0 for no effect and ±100 for the full control effect; nearly all actives have a fitted effect of over 55% in size
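DT40 Tdp1-/-;hTDP1 cells, no CPT (DMSO vehicle only), 400 cells/well; compounds pin-transferred; ≥48 hr, 37 °C; CellTiter-Glo 30 min RT dark, luminescence read.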
TDP1 block = qHTS Assay for Inhibitors of Tyrosyl-DNA Phosphodiesterase (TDP1); Tyrosyl-DNA phosphodiesterase 1 (Homo sapiens), Q9NUW8; recombinant TDP1, AlphaScreen DNA substrate cleavage; Potency, µM (top dose mostly 130 µM), for the others: at the top dose activity change, negative = inhibition, actives largely listed as inhibitors; 350,000 tested, 0.28% active; AID 485290, 2010; also: potency is read from the fitted curve at half-maximal effect; % is scaled to controls: 0 for no effect and ±100 for the full control effect; nearly all actives have a fitted effect of over 40% in size
Target sequence (Q9NUW8 whole entry, looked up): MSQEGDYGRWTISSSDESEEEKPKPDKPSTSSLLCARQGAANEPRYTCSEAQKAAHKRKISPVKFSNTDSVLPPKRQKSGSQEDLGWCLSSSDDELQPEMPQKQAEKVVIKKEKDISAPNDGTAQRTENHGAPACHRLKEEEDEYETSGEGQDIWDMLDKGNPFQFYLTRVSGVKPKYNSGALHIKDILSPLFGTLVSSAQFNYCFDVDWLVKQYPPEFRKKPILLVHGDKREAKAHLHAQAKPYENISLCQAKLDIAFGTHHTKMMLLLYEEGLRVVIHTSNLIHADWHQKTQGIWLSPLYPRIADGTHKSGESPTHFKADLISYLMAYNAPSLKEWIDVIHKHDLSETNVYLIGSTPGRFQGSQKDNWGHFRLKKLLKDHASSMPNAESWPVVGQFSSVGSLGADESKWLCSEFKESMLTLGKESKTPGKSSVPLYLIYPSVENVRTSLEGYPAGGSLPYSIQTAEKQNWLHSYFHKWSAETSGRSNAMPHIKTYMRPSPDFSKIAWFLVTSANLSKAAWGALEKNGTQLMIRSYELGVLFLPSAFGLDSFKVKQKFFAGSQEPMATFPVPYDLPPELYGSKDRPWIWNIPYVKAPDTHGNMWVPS
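Enzyme-compound mixtures sat 15 min at room temperature, followed by a 5 min reaction with 15 nM final substrate and 10 min with AlphaScreen beads. Recombinant human Tdp1 was used at 1 nM final.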
HepG2 tox = qHTS for Inhibitors of TGF-b: Cytotox Counterscreen | HepG2 CAGA-GFP viability, ATP luminescence, 18 h | Potency, µM (highest dose often 46.1 µM), for the others: at the highest dose activity change, negative = cytotoxicity, usual class: cytotoxic | 410,000 tested, 0.76% active; also: potency is read from the fitted curve at half-maximal effect
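CellTiter-Glo luminescence gave cytotoxicity after 18 hours at 37 degrees C. The cells were HepG2 CAGA-GFP in 1% FBS DMEM, stimulated with 500 pg/mL TGF-beta after compound addition. %Activity was normalised to no-cell wells (complete cell-killing) and DMSO (no toxicity), and curves were fitted and classified.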
IL-1B inflam inh = qHTS for Inhibitors of Inflammasome Signaling: IL-1-beta AlphaLISA Primary Screen; 360,000 tested, 4.7% active; AID 743279, 2014; THP-1 LPS/ATP IL-1B secretion, AlphaLISA, 16 h; stronger effect = lower value; activity change, % at 57.5 µM; in the data active = activity change below about -50%; inconclusive = mostly about -30% to -49%; also: % is scaled to controls: 0 for no effect and ±100 for the full control effect
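THP-1 cells pretreated 1 hr with compounds (up to 57.5 uM final), then stimulated with LPS (250 ng/mL final) plus ATP (1.25 mM final); secreted IL-1B measured by AlphaLISA after 16 hr, decreased signal indicating inhibition.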
TGFb SMAD3 inh = qHTS for Inhibitors of TGF-b; Potency, µM (doses to about 46.1 µM), without a hit: top-dose activity, negative = inhibition, most hits filed as inhibitors; HepG2 CAGA-GFP TGF-b/SMAD3 reporter, GFP fluorescence, 18 h; TGF-beta stimulated, 500 pg/mL final; 410,000 tested, 1.2% active; also: potency is read from the fitted curve at half-maximal effect; % is scaled to controls: 0 for no effect and ±100 for the full control effect; nearly all actives have a fitted effect of over 65% in size
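Using HEPG2 CAGA-GFP reporter cells at 1000 cells/well, we pinned test compounds, stimulated with recombinant TGF-beta (500 pg/mL final) and measured total well GFP after 18 h.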
DT40 TDP1 CPT = qHTS for Inhibitors of human tyrosyl-DNA phosphodiesterase 1 (TDP1): qHTS in cells in presence of CPT. chicken DT40 Tdp1-/-;hTDP1 cells + 20 nM CPT, ATP luminescence, 48 h. Potency, µM (doses to about 46.2 µM), without a hit: at the top dose activity change, negative = growth inhibition, most hits filed as inhibitors. 420,000 tested, 12% active. AID 686979, 2013; also: potency is read from the fitted curve at half-maximal effect; % is scaled to controls: 0 for no effect and ±100 for the full control effect; nearly all actives have a fitted effect of over 55% in size
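Chicken DT40 Tdp1-/- cells stably complemented with human TDP1 were seeded at 400 cells/well in medium containing 20 nM camptothecin, exposed to pin-transferred compounds, and grown at 37 °C for at least 48 hr. Viability was read as ATP luminescence.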
* hit, by the source's call; i = inactive; u = inconclusive; x = not tested or not shown; [ ] = remark or other dose. Unless noted, calls follow the shape of the dose curve; as a rule, active = well fitted curve in the direction sought with a large enough effect; inconclusive = small, poorly fitted or top-dose-only effect, or another doubt; inactive = no such curve, though single readings can be large; an effect the other way counts as inactive or inconclusive.

SMILES	TDP1 cell noCPT	TDP1 block	HepG2 tox	IL-1B inflam inh	TGFb SMAD3 inh	DT40 TDP1 CPT
Cc1ccc(NC(=O)COc2ccccc2)cc1Cl	-28.8%	x	9.6%	-50.8*	16.8%	29.6%
COC(=O)NC(c1ccccc1)c1c[nH]c2ccccc12 (configuration not stated)	x	5.0%	x	x	x	x
CC1(c2ccc3ccccc3c2)NC(=O)N(CC(=O)N2CCN(Cc3ccccc3)CC2)C1=O (configuration not stated)	4.61µM*	0.2%	-11.0%	u	u	8.2µM*
CCN1CCN(c2sc(S(C)(=O)=O)nc2S(=O)(=O)c2ccc(C)cc2)CC1	14.6µM*	1.8%	-19.4%	-85.5*	u	u
COc1cccc(NC(=S)NCc2ccc3c(c2)cc(C)n3C)c1	16.4µM*	7.0%	6.1%	-27.6	5.4%	-20.3%
OC(c1ccc(Cl)c(Cl)c1)c1ncc(-c2ccccc2C(F)(F)F)[nH]1 (configuration not stated)	18.4µM*	x	-39.8%	-11.5	u	u
CCCCSc1nc2sc3c(c2c(=O)n1-c1ccccc1C)CC(C)(C)OC3	x	x	-13.4%	x	31.5%	x
COc1ccc(OC2C=CC(C#Cc3ccc(C(C)(C)C)cc3)OC2CO)cc1 (configuration not stated)	x	0.5%[21 µM]	x	x	x	x
OC(CN1CCOCC1)CN(c1ccccc1)c1ccccc1 (configuration not stated)	11.6µM*	0.0%	0.3%	18.4	-3.0%	u
COc1ccc(NC(=S)NNC(=O)c2ccccc2OC(F)F)cc1	18.4µM*	9.8%	-12.6%	-14.6	-1.5%	13µM*
CCOc1ccc(NC(=O)Cn2c(=O)n(-c3ccccc3)c(=O)c3ccc(C(=O)NCc4ccc5c(c4)OCO5)cc32)cc1	20.6µM*	0.0%	-68.6%	x	u	20.6µM*
CC(=O)NC(Cc1ccc(F)c(F)c1)C(=O)NC1CCN(C(=O)c2ccc(Cl)cc2)CC1 (configuration not stated)	-12.2%	x	0.9%	-6.2	0.2%	-0.7%
COc1ccc(CC(=O)Nc2ccc3nc(Nc4cccc(Cl)c4)cc(C)c3c2)cc1	5.8µM*	2.5%	-19.6%	x	u	6.51µM*
CCOC(=O)C1=C(C)NC(C)=C(C(=O)OCC)C1C(=O)OCC(=O)NC1CCCCC1	23.1µM*	0.5%	-36.1%	u	4.4%	25.9µM*
COc1ccc(-c2nc(C)c(C(C)=O)n2O)cc1	u	1.0%	-33.2%	u	-0.7%	-23.3%
CCOC(=O)c1cc(OC(=O)c2ccc(Cl)cc2)n(-c2ccccc2)n1	x	-5.3%	-1.5%	x	-6.4%	x
Cc1ccc(Cn2c(CNC(=O)c3ccc(Cl)c([N+](=O)[O-])c3)nc3cccnc32)cc1	u	8.8%	-25.4%	x	u	u
CC(C)NC(=S)N/N=C/c1ccc(C(C)(C)C)cc1	10.3µM*	4.6%	-3.6%	-68.2*	u	13µM*
CCCS(=O)(=O)c1c(S(=O)(=O)CCC)c2cc(C(C)(C)C)ccn2c1C(=O)c1ccc(C)cc1	14.6µM*	5.8%	8.2%	x	8.7%	23.1µM*
O=C(CN(Cc1ccco1)Cc1cccs1)N1CCN(S(=O)(=O)c2cccc(F)c2)CC1	18.4µM*	2.3%	-30.9%	-24.3	-15.4%	23.1µM*
C#CCOCCOCCOCCNc1nc(N2CCN(C(=O)CCCCCCCCCCNC(=O)[C@H]([C@@H](C)CC)n3cc(CCCCCN)nn3)CC2)nc(N2CCN(C(=O)CCCCCCCCCCNC(=O)[C@H](CCCCN)n3cc(CCCC(=O)O)nn3)CC2)n1	-26.4%	8.5%	-68.4%	-88.1*	7.08µM*	-21.1%
Cc1noc(C)c1-c1nc(N(C)C)c2ccccc2n1	-6.9%	x	x	x	x	-0.8%
Cc1ccnc(NC(=O)CCC(=O)N(CC(=O)NCc2ccccc2)c2ccc3c(c2)OCO3)c1	23.1µM*	5.5%	13.3%	5.4	-6.4%	7.31µM*
O=C([C@@H]1CC=C[C@@H]2CCN(C3CC3)C(=O)[C@@H]21)N1CCOCC1	-17.1%	x	2.8%	x	32.3%	u
Cc1ccc(Cn2c(C)c(CNC3CCCCC3)c(C(=O)O)c2C)cc1	-8.2%	2.5%	-23.8%	x	u	0.4%
SMILES	TDP1 cell noCPT	TDP1 block	HepG2 tox	IL-1B inflam inh	TGFb SMAD3 inh	DT40 TDP1 CPT
O=C(Nc1cccnc1)c1cc(S(=O)(=O)N2CCOCC2)ccc1Br	-13.9%	3.8%	-20.0%	i	-15.5%	11.4%
Cc1cc(O)ccc1Nc1nc(-c2cccs2)cs1	-5.7%	5.5%	-6.1%	-84.1*	-21.0%	-4.8%
O=C(c1ccc2c(c1)N(Cc1ccccc1)C(=O)c1ccccc1S2(=O)=O)N1CCCCCC1	u	3.5%	-2.6%	x	x	u
CCNC(=O)C1CCCN(C(=O)Cc2ccc3ccccc3c2)CC1 (configuration not stated)	-13.9%	x	2.3%	36.7	4.1%	-2.5%
CCN1C(C)=C(C(=O)OC)C(c2ccccc2)N2C(=O)[C@](O)(C(=O)OC)C(c3ccccc3)C(C(C)=O)=C12 (some centres not stated)	x	5.8%[21 µM]	x	x	x	x
Cc1ccc(NC(=O)c2oc3c(c2C)-c2[nH]ncc2CC3)c(Cl)c1	u	17.1%	-24.1%	x	0.0%	u
CC(C)[C@@H]1CC[C@@H](C)C[C@H]1OC(=O)c1ccccc1O	-1.5%	x	x	x	x	7.3%
CC1CN(S(=O)(=O)c2cc(C(=O)NCCC3=CCCCC3)ccc2Cl)CC(C)O1 (configuration not stated)	14.6µM*	0.9%	-9.4%	31.4	-15.1%	18.4µM*
O=C(/C=C/[C@H]1O[C@@H](n2ccc(=O)[nH]c2=O)[C@H](O)[C@@H]1O)N1CCN(CCc2ccccc2)CC1	13.1%	x	-5.1%	53.1	-21.8%	0.0%
Cc1cc(NC(=O)CCC(=O)N(CC(=O)NC2CCCC2)c2ccc(C(C)C)cc2)no1	u	5.6%[0.0935 µM]	-39.1%	-10.4	u	u
O=C(Nc1ccncc1)c1ccc(Cl)c(S(=O)(=O)N2CCCCC2)c1	16.4µM*	2.5%	-3.0%	-11.2	-17.5%	13µM*
c1cc2c(cc1C1=Nn3c(nnc3C3CCCCC3)SC1)OCO2	13µM*	9.5%	-12.8%	0.0	-0.4%	18.4µM*
CC(Oc1ccc(F)cc1)c1ccnc2nc(/N=C/N(C)C)nn12 (configuration not stated)	-7.1%	2.5%	-9.3%	25.4	1.3%	-1.7%
